38 compounds from PubChem BioAssay (NCATS) can be followed below.

Where “and” joins values, the source holds several entries; their conditions need not be identical. Identical values can stand only once. Results filed as inconclusive are left out. Where a structure was tested more than once in an assay, its records may differ in their call. Calls of active or inactive are those of the source. Unless noted, the call rests on the fitted dose curve; in most records, active means well fitted curve in the direction sought with a large enough effect; inconclusive means small, poorly fitted or top-dose-only effect, or another doubt; inactive means no such curve, though single readings can be large; an effect the other way counts as inactive or inconclusive.
Potency means the concentration at half of the fitted maximal effect.

System in one assay: not listed separately
Put plainly: Primary qHTS to identify inhibitors of SARS-CoV-2 cell entry (AID 1645846; calls by dose curve; further: nearly all actives have a fitted effect of over 45% in size). The note with it: SARS-CoV-2 pseudovirus cell entry assay, luminescence; activity change, negative = inhibition: at 57.1 µM (top of the series) unless noted; series mostly up to 57.1 µM. The method, boiled down: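 Luminescence readout (Bright-Glo luciferase) 48 h after pseudoparticle addition. HEK293-ACE2 cells, 1500/well; compound pre-incubation 1 h; Normalized to spike PP and bald PP.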
Regarding `CC(=O)[O][Hg][c]1ccccc1`, the Potency was 1.58 µM (active). As to `c1ccc(C2(c3ccccc3)CC2C2=NCCN2)cc1` (configuration not stated), the activity change, negative = inhibition is -20.9%. For `CC(C)[C@]12O[C@H]1[C@@H]1O[C@]13[C@]1(O[C@H]1C[C@H]1C4=C(CC[C@@]13C)C(=O)OC4)[C@@H]2O`, the activity change, negative = inhibition was -93.7%.

With `CC1=C(O)C(=O)C=C2C1=CC=C1[C@@]2(C)CC[C@@]2(C)[C@@H]3C[C@](C)(C(=O)O)CC[C@]3(C)CC[C@]12C`, the Potency is 14.1 µM (active). As for `CC1=C[C@@H]2[C@@H]([C@@H](O)C[C@@]3(C)[C@H]2C[C@@H](C)[C@]3(O)C(=O)CO)[C@@]2(C)Cc3cnn(-c4ccccc4)c3C=C12`, the Potency result is “inactive”. Regarding `COc1ccc(N(C(=O)Oc2c(C)cccc2C)c2ccnc(Nc3ccc(N4CCN(C)CC4)cc3)n2)c(OC)c1`, the Potency entry was “inactive”. Regarding `COc1c(N2CCNC(C)C2)c(F)cc2c(=O)c(C(=O)O)cn(C3CC3)c12` (configuration not stated), the activity change, negative = inhibition is -3.63% and -6.19%.

With `O=c1[nH]c2ccc(Cl)cc2c(N[C@@H]2CN3CCC2CC3)c1-c1nc2ccccc2[nH]1`, the activity change, negative = inhibition was -97.1%.

As for `CCNC(=O)CC1N=C(c2ccc(Cl)cc2)c2cc(OC)ccc2-n2c(C)nnc21` (configuration not stated), the activity change, negative = inhibition is -16.5%. As to `COc1ccc2c(c[n+](C)c3c4cc5c(cc4ccc23)OCO5)c1OC`, the activity change, negative = inhibition is -96.4%. On the same count and under the same terms, for `COc1cc2c(cc1O)CC[C@@H]1[C@@H]2CC[C@]2(C)[C@@H](O)CC[C@@H]12` the value was -26.7%; for `CCCCCC[C@H]1C(=O)O[C@H](C)[C@H](NC(=O)c2cccc(NC=O)c2O)C(=O)O[C@@H](C)[C@@H]1OC(=O)CC(C)C`, -94.1%.

As for `O=C1[C@H](Cc2ccc(O)cc2)N2C(=O)CCN(C(=O)NCc3ccccc3)[C@H]2CN1Cc1cccc2ccccc12`, the activity change, negative = inhibition was -93.3%. On the same count and under the same terms, with `CC(=O)Nc1ccc(OC[C@](C)(O)C(=O)Nc2ccc([N+](=O)[O-])c(C(F)(F)F)c2)cc1` the figure was 0.0964%; with `CC[C@@]1(O)C(=O)OCc2c1cc1n(c2=O)Cc2cc3ccccc3nc2-1`, -94.8%; with `COC(=O)[C@@H](N)CCCN=C(N)N[N+](=O)[O-]`, -1.1%. With `C=CCn1c(=O)c2cnc(Nc3ccc(N4CCN(C)CC4)cc3)nc2n1-c1cccc(C(C)(C)O)n1`, the Potency is 1.41 µM (active). Turning to `C/C=C(/C)C(=O)O[C@H]1C(C)=C2[C@H]([C@@H]1OC(=O)CCCCCCC)[C@@](C)(OC(C)=O)C[C@H](OC(=O)CCC)[C@@]1(O)[C@H]2OC(=O)[C@@]1(C)O`, the Potency is 22.4 µM (active). Regarding `CC[C@@H](C(N)=O)N1CCCC1=O`, the activity change, negative = inhibition is -1.29%. Consider `CC(C)(C)OC(=O)Nc1ccc(-c2cc(C(=O)NCCCCCCC(=O)NO)no2)cc1`, for which the activity change, negative = inhibition is -8.17%. Turning to `C[C@@]12O[C@@H](C[C@]1(O)CO)n1c3ccccc3c3c4c(c5c6ccccc6n2c5c31)CNC4=O`, the Potency is 1.41 µM (active). Take `S=C(NCc1ccc2c(c1)OCO2)N1CCN(c2ncnc3c2oc2ccccc23)CC1`: the Potency is 6.31 µM (active). With `COc1ncnc(NS(=O)(=O)c2ccc(N)cc2)c1OC`, the Potency result is “inactive” and the activity change, negative = inhibition is -2.62%. Turning to `CC1(N2CCC(n3c([C@@H]4CCCNC4)nc4ccccc43)CC2)CCCCCCC1`, the Potency was 5.01 µM (active). The same measure, in the same setting: with `CCCCCCCCCCCCCCCC[N+](C)(C)C` the figure was 25.1 µM (active). For the compound `CCN(CC)CCn1c(=O)c(Cc2ccc(OC)cc2)nc2ccccc21`, the activity change, negative = inhibition was -28.6%.

Consider `CCCCC(CC)COC(=O)/C=C/c1ccc(OC)cc1` (configuration not stated), for which the activity change, negative = inhibition was -3.29%.

On to `COc1cc2c(cc1OC)[C@@H]1C(=O)c3ccc4c(c3O[C@@H]1CO2)C=CC(C)(C)O4`, for which the activity change, negative = inhibition was -98.6%. In the case of `Cc1[nH]nc2ccc(-c3cncc(OC[C@@H](N)Cc4c[nH]c5ccccc45)c3)cc12`, the activity change, negative = inhibition was -97.4%.

In another assay the target is Papain (Carica papaya) (UniProt P00784). Briefly: Primary qHTS assay for inhibitors of the protease papain (AID 1645873).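 Further: papain turnover of Z-FR-AMC read as the AMC fluorescence gain over 10 min.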 On activity change, negative = inhibition: on the % scale 0 is the no-effect control and ±100 the full control effect. The note with it: papain Z-FR-AMC cleavage, AMC fluorescence; series mostly up to 49.8 µM.
Papain (Carica papaya), sequence (P00784 whole entry, looked up): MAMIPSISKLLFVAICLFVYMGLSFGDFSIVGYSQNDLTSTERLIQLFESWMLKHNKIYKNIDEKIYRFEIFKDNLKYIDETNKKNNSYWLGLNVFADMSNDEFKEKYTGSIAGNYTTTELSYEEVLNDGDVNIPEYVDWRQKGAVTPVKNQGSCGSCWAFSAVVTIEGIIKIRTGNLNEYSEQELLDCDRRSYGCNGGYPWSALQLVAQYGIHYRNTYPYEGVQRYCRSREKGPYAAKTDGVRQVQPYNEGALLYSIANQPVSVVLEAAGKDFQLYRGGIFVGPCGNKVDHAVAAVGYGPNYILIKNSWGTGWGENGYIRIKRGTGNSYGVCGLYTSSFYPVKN
On to `c1ccc(C2(c3ccccc3)CC2C2=NCCN2)cc1` (configuration not stated), for which the Potency entry is “inactive”. Same read-out and setting: for `O=C1CCCN1CC#CCN1CCCC1` the value was “inactive”. With `NC(=O)CN1CC(O)CC1=O` (configuration not stated), the Potency entry is “inactive”. For `NC(=NCCC[C@H](N)C(=O)O)N[N+](=O)[O-]`, the Potency result was “inactive”.

With `COc1ccc2c(c[n+](C)c3c4cc5c(cc4ccc23)OCO5)c1OC`, the Potency result is “inactive”. Same read-out and setting: with `NC(CP(=O)(O)O)C(=O)O` (configuration not stated) the entry was “inactive”; with `CCCN(CCC)[C@@H]1CCc2ccc(O)cc2C1`, “inactive”. `NC(CCP(=O)(O)O)C(=O)O` (configuration not stated): the Potency entry was “inactive”. The same measure, in the same setting: for `CNCCc1c[nH]c2ccc(O)cc12` the value was “inactive”; for `CC[C@@]1(O)C(=O)OCc2c1cc1n(c2=O)Cc2cc3ccccc3nc2-1`, 3.98 µM (active). For `CC[C@@H](C(N)=O)N1CCCC1=O`, the Potency entry was “inactive”. `NCc1cc(=O)[nH]o1`: the Potency entry is “inactive”. With `O=C(Cc1ccc(Cl)c(Cl)c1)N1CCCCC1CN1CCCC1` (configuration not stated), the Potency result is “inactive”.

System in another assay: not listed separately
Briefly: Primary qHTS for inhibitors of nuclear receptor binding SET domain protein 2 (NSD2) in an isogenic RCH-ACV NSD2 p.E1099K mutant (9B) (AID 1645876). Further: nearly all actives have a fitted effect of over 70% in size. The note with it: RCH-ACV (leukaemia line) NSD2 E1099K (9B) viability, CellTiter-Glo, 72 h; series mostly up to 44.9 µM.
`CC(=O)[O][Hg][c]1ccccc1`: the Potency was 596 nM (active). Same read-out and setting: for `CC(C)[C@]12O[C@H]1[C@@H]1O[C@]13[C@]1(O[C@H]1C[C@H]1C4=C(CC[C@@]13C)C(=O)OC4)[C@@H]2O` the value was 18.3 nM (active) and 23.5 nM (active); for `CC1=C(O)C(=O)C=C2C1=CC=C1[C@@]2(C)CC[C@@]2(C)[C@@H]3C[C@](C)(C(=O)O)CC[C@]3(C)CC[C@]12C`, 1480 nM (active); for `COc1ccc(N(C(=O)Oc2c(C)cccc2C)c2ccnc(Nc3ccc(N4CCN(C)CC4)cc3)n2)c(OC)c1`, 4680 nM (active). On to `O=c1[nH]c2ccc(Cl)cc2c(N[C@@H]2CN3CCC2CC3)c1-c1nc2ccccc2[nH]1`, for which the Potency was 64.9 nM (active) and 83.3 nM (active). The same measure, in the same setting: for `CCNC(=O)CC1N=C(c2ccc(Cl)cc2)c2cc(OC)ccc2-n2c(C)nnc21` (configuration not stated) the value was 9.34 µM (active) and inactive and 515 nM (active).

As to `COc1ccc2c(c[n+](C)c3c4cc5c(cc4ccc23)OCO5)c1OC`, the Potency result was “inactive”. Take `CC[C@@]1(O)C(=O)OCc2c1cc1n(c2=O)Cc2cc3ccccc3nc2-1`: the Potency was 14.8 nM (active). `COC(=O)[C@@H](N)CCCN=C(N)N[N+](=O)[O-]`: the Potency result was “inactive”.

As to `C/C=C(/C)C(=O)O[C@H]1C(C)=C2[C@H]([C@@H]1OC(=O)CCCCCCC)[C@@](C)(OC(C)=O)C[C@H](OC(=O)CCC)[C@@]1(O)[C@H]2OC(=O)[C@@]1(C)O`, the Potency was 5.8 nM (active) and 16.6 nM (active). The same measure, in the same setting: for `CC[C@@H](C(N)=O)N1CCCC1=O` the value was “inactive”; for `CC1(N2CCC(n3c([C@@H]4CCCNC4)nc4ccccc43)CC2)CCCCCCC1`, 8.17 µM (active) and 14.8 µM (active). Still for that read-out and setting: for `CCCCCCCCCCCCCCCC[N+](C)(C)C` the value was 422 nM (active); for `Cc1[nH]nc2ccc(-c3cncc(OC[C@@H](N)Cc4c[nH]c5ccccc45)c3)cc12`, 145 nM (active) and 235 nM (active).
